From PubChem BioAssay (Tox21) come the findings set out here.

The structures appear in SMILES notation. Records with an inconclusive call do not appear. Where a call stands in place of a potency, no number is given. Calls of active or inactive are those of the source. Calls follow the shape of the dose curve; as a rule, active = well fitted cell-killing curve with a large enough effect in the repeat runs; inconclusive = weak or mixed curves; inactive = flat fitted curve, though single readings scatter.

The assay is described as follows: qHTS RealTime-Glo MT Cell Viability Assay in HepG2 cells - 8 hour (AID 1224873). Also: nearly all actives have a fitted effect of over 55% in size. The conditions noted are these: RealTime-Glo luminescence; series mostly up to 76.8 µM. Put shortly:
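HepG2 cells mixed with RealTime-Glo MT reagents (NanoLuc plus cell-permeant prosubstrate) were seeded at 600 cells/well, incubated 5 h at 37 C/5% CO2, then pinned with compounds in DMSO; nonlytic luminescence tracked viability during 40 h treatment.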
For orientation: qHTS replaces the single test concentration by a dilution series.
Regarding `O=C(O)C[C@H](NC(=O)OCc1ccccc1)C(=O)O`, the Potency result is “inactive”. As to `CCCCCCCCCI`, the Potency entry is “inactive”. Consider `O=C=Nc1ccc(Cl)c(Cl)c1`, for which the Potency entry is “inactive”. With `O=C1C(=O)c2ccccc2C(O)=C1C1CCC(c2ccc(Cl)cc2)CC1` (stereo not drawn) the entry was “inactive”; with `C[C@@H](O)[C@H]1C(=O)N2C(C(=O)O)=C([C@H]3CCCO3)S[C@H]12`, “inactive”. With `c1ccc(C[n+]2cccc3ccccc32)cc1` the entry was “inactive”; with `CN(C)CCN1C(=O)c2ccccc2N(C)c2ccccc21`, “inactive”; with `CC(C)C=O`, “inactive”. With `CCC1(CO)COCOC1` the entry was “inactive”. As for `Cc1cscn1`, the Potency result was “inactive”. The result for `C[C@H]1C[C@H](O)c2ccsc2S1(=O)=O` reads “inactive”; that for `O=C(/C=C/c1ccccc1)OCCc1ccccc1`, “inactive”.

With `CC1(C)[C@H](C(=O)O)N2C(=O)C[C@H]2S1(=O)=O`, the Potency result is “inactive”. The result for `CC=C(Cl)Cl` reads “inactive”; that for `NCCNCCO`, “inactive”. The result for `N#CCc1ccc(Cl)cc1Cl` reads “inactive”; that for `CCCCC(CC)CN` (stereo not drawn), “inactive”. The result for `CC(CN(C)C)C(C)(O)Cc1ccc(Cl)cc1` (stereo not drawn) reads “inactive”. Regarding `C[C@@]12CCC[C@H]1[C@@H]1CC[C@H]3C[C@@H](O)CC[C@]3(C)[C@H]1CC2`, the Potency result was “inactive”. With `C[C@]1(Cn2ccnn2)[C@H](C(=O)O)N2C(=O)C[C@H]2S1(=O)=O` the entry was “inactive”; with `Cc1ccccc1N=C(N)Nc1ccccc1C`, “inactive”; with `O=C(O)c1ccc(OCCCOc2ccc(C(=O)O)cc2)cc1`, “inactive”.

For the compound `CC1(C)S[C@@H]2[C@H](NC(=O)C(c3ccccc3)S(=O)(=O)O)C(=O)N2[C@H]1C(=O)O` (stereo partly drawn), the Potency result is “inactive”. The result for `NC(=O)c1ccncc1` reads “inactive”.

For `CO[C@]1(NC(=O)CSC(F)F)C(=O)N2C(C(=O)O)=C(CSc3nnnn3CCO)CO[C@H]21`, the Potency result was “inactive”. With `CCCCN(CCN(CCCC)C(=O)N1CCOCC1)C(=O)N1CCOCC1` the entry was “inactive”. With `O=C1CCCCCCCCCCOCCCCO1` the entry was “inactive”; with `C=C(C)C(=O)OCCOCCOC(=O)C(=C)C`, “inactive”. The result for `COC(=O)C1=C(C)NC(C)=C(C(=O)O[C@@H]2CCCN(Cc3ccccc3)C2)[C@@H]1c1cccc([N+](=O)[O-])c1` reads “inactive”; that for `CCCCCC[C@@H](O)C/C=C\CCCCCCCC(=O)OCC(O)CO` (stereo partly drawn), “inactive”; that for `Cc1c(C)c2c(c(C)c1OC(=O)CCC(=O)OCCO)CC[C@@](C)(CCC[C@H](C)CCC[C@H](C)CCCC(C)C)O2`, “inactive”. `O=C(Cn1ccnc1[N+](=O)[O-])NCCO`: the Potency result was “inactive”.

For `Cc1ccccc1S`, the Potency result was “inactive”. Turning to `CC[N+](CC)(CCNC(=O)C(=O)NCC[N+](CC)(CC)Cc1ccccc1Cl)Cc1ccccc1Cl`, the Potency result is “inactive”. For the compound `C=C1CCC2CC1C2(C)C` (stereo not drawn), the Potency entry was “inactive”.

Take `CCCCCCC(C)(C)C(=O)O`: the Potency entry is “inactive”. With `Cc1ccc(C(C)(C)O)cc1` the entry was “inactive”. The result for `CCCCCCCC/C=C\CCCCCCCCO` reads “inactive”.
